Here are results for 26 molecules from PubChem BioAssay AID624352 (Sanford-Burnham Center for Chemical Genomics, 2012).

Screen size: about 360,000 compounds; about 2,600 (0.72%) were called active.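 Rule for the calls: active = inhibition of the luminescence signal of 40% or more relative to plate controls, in a single-dose primary screen at 18.75 µM; inactive = the rest.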 What follows is part of a selection rich in actives, with near analogues and random picks from the rest.

The assay in a line: blockers of HIF-2a driven luciferase – luminescence, 786-0 RCC cells, primary screen (AID 624352). As to conditions: 786-0 RCC cells HIF-2a reporter, overnight, at 18.8 µM, stronger effect = higher value.
By inhibition is commonly meant the drop in the measured response relative to a control, in per cent. As to `O=C(c1ccccc1Cl)N(Cc1ccccc1F)N1C(=O)CCCC1=O`, the inhibition was 16.7% (inactive).

Regarding `COc1ccc(NC(=O)CCCN2C(=O)C(c3ccccc3)Oc3cccnc32)cc1` (stereo unspecified), the inhibition is 0.775% (inactive).

Consider `Cc1nnc(NC(=O)CSc2nccn2-c2cccc(C)c2C)s1`, for which the inhibition was 7.22% (inactive).

Turning to `O=C(/C(=C/c1cccc(Cl)c1)c1nc2ccccc2[nH]1)c1ccccc1`, the inhibition is 92.8% (active).

As to `Cc1ccc(-c2cnc(NC(=O)CCC(=O)N(C)Cc3ccccc3)n2C)cc1`, the inhibition was -43.9% (inactive).

As for `CSc1nc(-c2ccccc2)nc(C(Cl)Cl)n1`, the inhibition was 77.8% (active).

With `Cc1ccc(NC(=O)N2CCC(C(=O)NCc3ccc(F)cc3)CC2)cc1`, the inhibition was 11.1% (inactive).

Take `CCSc1sc(CC)cc1C=O`: the inhibition was 18.8% (inactive).

Regarding `O=c1onc(-c2c(F)cccc2F)n1-c1ccccc1Cl`, the inhibition is 11.8% (inactive).

Turning to `CC(=O)N1c2ccc(S(=O)(=O)N3CCCC(C(=O)Nc4ccc(C)cc4C)C3)cc2CC1C` (stereo unspecified), the inhibition is 17% (inactive).

As for `Fc1ccc(CNc2nc3ccccc3n3nnnc23)cc1`, the inhibition is -134% (inactive).

For the molecule `CCc1ccc(CNC(=O)C2CCCN(c3nc4ccccc4o3)C2)cc1` (stereo unspecified), the inhibition is 12.9% (inactive).

With `Cc1cc(C)cc(N(CC(=O)NCCSCc2ccco2)S(C)(=O)=O)c1`, the inhibition was 15.8% (inactive).

For `CN(C)/C=C(/C(=O)c1ccccc1)S(=O)(=O)c1ccc(Cl)cc1`, the inhibition was -9.32% (inactive).

With `O=C(CCl)Nc1cccc(CP(=O)(c2ccccc2)c2ccccc2)c1`, the inhibition is 44.2% (active).

As for `CC(Sc1nncn1C)C(=O)NCCC1=CCCCC1` (stereo unspecified), the inhibition is 1.01% (inactive).

For the molecule `CS(=O)(=O)N(Cc1ccc(Cl)cc1)c1ccc(C(=O)NCCSCc2ccco2)cc1`, the inhibition is 43.2% (active).

As for `Cc1ccc(CNC(=O)COc2ccc(S(=O)(=O)NC(C)C)cc2)cc1`, the inhibition is -0.52% (inactive).

Take `Cc1cccc(C)c1NC(=O)CCS(=O)(=O)c1cccc2nsnc12`: the inhibition was 4.25% (inactive).

On to `O=C(c1ccccc1)c1cccn1CC(=O)N1CCN(c2ccc(F)cc2)CC1`, for which the inhibition is 12.9% (inactive).

With `CN(C)CCn1c2c(c(SCC(=O)NCc3ccccc3)nc1=O)CCC2`, the inhibition was 11.3% (inactive).

`Cc1ccc(NC(=O)COC(=O)CN2CCCCCC2=O)c(C)c1`: the inhibition was 11.4% (inactive).

For the molecule `O=C(/C=C/c1ccc(Cl)c([N+](=O)[O-])c1)c1ccc(O)cc1`, the inhibition was 79% (active).

For `C[C@H](CO)N1C[C@H](C)[C@@H](CN(C)C(=O)c2cccc(F)c2)Oc2cc(-c3cncnc3)ccc2S1(=O)=O`, the inhibition was 9.48% (inactive).

Take `CC1CC(=O)Nc2ccccc2N1C(=O)COc1ccc2cc(Br)ccc2c1` (stereo unspecified): the inhibition is 10.2% (inactive).

For `COc1ccc(CCNS(=O)(=O)c2ccc(F)cc2)cc1OC`, the inhibition is 9.4% (inactive).
